Experimental data as given in the supplement of paper PMC6555819.

Columns and labels:
Test in all cases: PBM binding z-score (relative to random genomic background probes); higher = stronger binding; sequences stand for … in GC…GCGATTGACAGCGTAGAATGAAGG
[1] = system: FXR:RXRa (NR concentration 270 nM, RXRa partner concentration 90 nM)
Method in brief: (§1)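 Binding z-scores take random background probes as their reference. They come from custom Agilent 4×180K protein-binding microarrays incubated 1 h with ligand-free nuclear receptor dimers, with antibodies against each partner (one per run) detecting binding. Scanned fluorescence was regression-normalized.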

[2] = system: LXRa:RXRa (NR concentration 270 nM, RXRa partner concentration 90 nM)
Method in brief: as §1

[3] = system: LXRa homodimer (NR concentration 270 nM)
Method in brief: as §1

[4] = system: LXRb:RXRa (NR concentration 270 nM, RXRa partner concentration 90 nM)
Method in brief: as §1

[5] = system: LXRb homodimer (NR concentration 270 nM)
Method in brief: as §1

[6] = system: PPARa:RXRa (NR concentration 270 nM, RXRa partner concentration 90 nM)
Method in brief: as §1

[7] = system: PPARg:RXRa (NR concentration 180 nM, RXRa partner concentration 90 nM)
Method in brief: as §1

[8] = system: PPARg:RXRa 270nM:90nM, anti-RXR (NR concentration 270 nM, RXRa partner concentration 90 nM)
Method in brief: as §1

[9] = system: PPARg:RXRa 30nM:10nM, anti-RXR (NR concentration 30 nM, RXRa partner concentration 10 nM)
Method in brief: as §1

[10] = system: PPARg:RXRa 90nM:30nM, anti-RXR (NR concentration 90 nM, RXRa partner concentration 30 nM)
Method in brief: as §1

[11] = system: PPARg:RXRa DBDmut IVT, anti-RXR (DBD mutation: RXRa K156A/R161A, NR concentration 270 nM, RXRa partner concentration 90 nM)
Method in brief: as §1

[12] = system: PPARg:RXRa IVT, anti-PPARg (NR concentration 270 nM, RXRa partner concentration 90 nM)
Method in brief: as §1

[13] = system: PPARg DBDmut:RXRa IVT, anti-PPARg (DBD mutation: PPARg1 K132A/R137A, NR concentration 270 nM, RXRa partner concentration 90 nM)
Method in brief: as §1

[14] = system: PPARg DBDmut IVT, anti-PPARg (DBD mutation: PPARg1 K132A/R137A, NR concentration 270 nM)
Method in brief: as §1

[15] = system: PPARg homodimer (NR concentration 180 nM)
Method in brief: as §1

[16] = system: PXR:RXRa (NR concentration 270 nM, RXRa partner concentration 90 nM)
Method in brief: as §1

[17] = system: PXR homodimer (NR concentration 270 nM)
Method in brief: as §1

[18] = system: RARa:RXR (NR concentration 270 nM, RXRa partner concentration 90 nM)
Method in brief: as §1

[19] = system: RARa homodimer (NR concentration 270 nM)
Method in brief: as §1

[20] = system: RARb:RXRa (NR concentration 270 nM, RXRa partner concentration 90 nM)
Method in brief: as §1

Sequence | PBM binding z-score [1] | PBM binding z-score [2] | PBM binding z-score [3] | PBM binding z-score [4] | PBM binding z-score [5] | PBM binding z-score [6] | PBM binding z-score [7] | PBM binding z-score [8] | PBM binding z-score [9] | PBM binding z-score [10] | PBM binding z-score [11] | PBM binding z-score [12] | PBM binding z-score [13] | PBM binding z-score [14] | PBM binding z-score [15] | PBM binding z-score [16] | PBM binding z-score [17] | PBM binding z-score [18] | PBM binding z-score [19] | PBM binding z-score [20]
ACTATTGGTTGAGACGAGGGCAACCGATAGGTTG | 0.496 | 0.289 | -0.00418 | 0.08 | 0.0327 | 0.62 | 0.556 | 0.157 | 0.062 | 0.367 | -0.0898 | 0.516 | 0.379 | 0.283 | 0.821 | 1.5 | 0.199 | 1.1 | 0.274 | 1.07
TCTAGTTGGTCCAAGGTCACACACTCGAAATGCG | 3.91 | 3.59 | 1.87 | 3.54 | 0.734 | 4.18 | 4.19 | 5.58 | 4.56 | 5.7 | 2.28 | 3.07 | 1.36 | 0.797 | 3.08 | 4.21 | 1.63 | 4.31 | 1.96 | 3.53
CAAACTTGGTCACGAAAGGTCAAAGTCGAATGAC | 5.56 | 6.11 | 5.72 | 5.74 | 2.04 | 5.22 | 4.84 | 5.24 | 2.75 | 4.59 | 2.71 | 4.16 | 0.428 | 0.593 | 4.33 | 6.21 | 1.66 | 6.77 | 3.25 | 4.68
ATCTCTAGGTACAAGTTCAGTGAATCCCGAGGAT | 0.207 | 0.339 | 0.332 | 0.411 | 0.905 | 2.42 | 3.28 | 4.58 | 3.23 | 4.51 | 0.163 | 1.47 | 0.611 | 0.766 | 0.56 | 1.92 | 1.54 | 0.393 | 0.103 | 1.66
TCTGCTAGTTCAACGATGGTCAGCTAATCTGCTA | 0.141 | 0.175 | -0.555 | -0.303 | -0.648 | 0.264 | -0.456 | 0.558 | 1.26 | 0.99 | 0.463 | -0.112 | -0.479 | -0.339 | -1.27 | 0.51 | -0.0476 | 0.475 | -1.49 | 1.55
CGGCAAAGTTCAAGGTAACGTAACAGAAAGCAGC | 6.25 | 5.26 | 1.74 | 3.16 | -0.0277 | 4.47 | 3.94 | 4.6 | 1.59 | 3.43 | 0.813 | 1.56 | -1.51 | -0.284 | 2.12 | 4.05 | 2.11 | 3.29 | 0.805 | 5.04
CCTCGGAGGACAACAGAAGGTCAGAGCTGCCAGA | 0.854 | 1.74 | 0.922 | 1.14 | -0.67 | 1.78 | 0.435 | 0.249 | -0.533 | -0.218 | 0.129 | 0.0477 | -0.565 | -1.32 | 1.42 | 1.43 | -0.04 | 1.95 | 0.344 | 3.02
